Activity calls are given as the source filed them.
What was measured:
[1] = binders of probe aFSTL3 on microarray, primary screen, stem cell growth factor project, biochemical, small-molecule microarray, fluorescence 635/667 (AID 1064); details: higher = more signal;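 further: measures binding of the biotinylated anti-FSTL3 antibody to printed compounds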
[2] = binders from COS7 lysate, DM2A8 probe, primary screen, torsin A project, cell lysate, small-molecule microarray, fluorescence 635/667 (AID 1065); details: higher = more signal, COS7 lysate expressing mutant human TOR1A
[3] = binders of probe aFGF2 on microarray, primary screen, stem cell growth factor project, biochemical, small-molecule microarray, fluorescence 635/667 (AID 1067); details: higher = more signal;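 further: measures binding of biotinylated aFGF2 protein to printed compounds on slides; z-score merges feature fluorescence and signal-to-noise across triplicate slides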
[4] = binders of probe aFGF10 on microarray, primary screen, stem cell growth factor project, biochemical, small-molecule microarray, fluorescence 635/667 (AID 1071); details: higher = more signal;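 further: score merges 667 nm spot intensity and signal to noise from triplicate slides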
[5] = biological target: Neurogenic locus notch homolog protein 2 (Homo sapiens) (UniProt Q04721); assay: Notch2 binders on small-molecule microarrays, primary screen, biochemical, small-molecule microarray, 635 nm fluorescence, stem cell growth factors (AID 1073); details: Notch2 binding, higher = more signal
[6] = biological target: Pro-neuregulin-1, membrane-bound isoform (Homo sapiens) (UniProt Q02297); assay: NRG1 binders on small-molecule microarrays, primary screen, psychiatric disease protein project, biochemical, small-molecule microarray, fluorescence 635/667 (AID 1075); details: NRG1 binding, 635 nm fluorescence, higher = more signal;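 further: score combines 667 nm spot fluorescence with signal to noise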
Pro-neuregulin-1, membrane-bound isoform (Homo sapiens), sequence (Q02297 whole entry, looked up, the tested form may be a part, canonical isoform): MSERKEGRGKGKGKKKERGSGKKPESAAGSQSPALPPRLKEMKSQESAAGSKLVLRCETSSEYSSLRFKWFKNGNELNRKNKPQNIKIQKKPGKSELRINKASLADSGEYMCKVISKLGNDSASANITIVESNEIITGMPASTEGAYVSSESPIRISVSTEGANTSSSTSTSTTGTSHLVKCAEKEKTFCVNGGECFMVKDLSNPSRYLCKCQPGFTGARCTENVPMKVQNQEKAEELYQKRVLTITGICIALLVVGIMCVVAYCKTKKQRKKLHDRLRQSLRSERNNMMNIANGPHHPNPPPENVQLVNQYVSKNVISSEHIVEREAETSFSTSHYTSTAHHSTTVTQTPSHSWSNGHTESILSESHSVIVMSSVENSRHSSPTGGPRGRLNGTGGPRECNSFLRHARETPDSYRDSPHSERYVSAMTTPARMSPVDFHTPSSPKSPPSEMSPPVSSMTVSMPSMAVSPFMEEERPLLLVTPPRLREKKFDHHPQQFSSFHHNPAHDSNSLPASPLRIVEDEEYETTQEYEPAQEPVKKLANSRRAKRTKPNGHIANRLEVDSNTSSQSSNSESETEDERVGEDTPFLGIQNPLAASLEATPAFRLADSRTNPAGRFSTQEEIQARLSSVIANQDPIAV

[7] = system: Neuregulin-1 EGF-like domain; assay: binders of neuregulin-1 EGF-like domain, primary screen, biochemical, small-molecule microarray, 635 nm fluorescence (AID 1081); details: small-molecule microarray binding, higher = more signal;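 further: binding of the protein to compounds printed on small-molecule microarray slides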
[8] = FRG1 promoter luciferase signal modulators, primary screen, FRG1 inhibition for FSHD, cell-based, C2C12 myotubes, firefly/Renilla luciferase, luminescence (AID 1084); details: higher = more signal, called active from +8 up or from −8 down
[9] = binders of probe aFST on microarray, primary screen, stem cell growth factor project, biochemical, small-molecule microarray, fluorescence 635/667 (AID 1086); details: higher = more signal;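 further: score merges 667 nm fluorescence with signal-to-noise of each printed compound spot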
[10] = binders of probe aHhip on microarray, primary screen, stem cell growth factor project, biochemical, small-molecule microarray, fluorescence 635/667 (AID 1087); details: higher = more signal;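 further: score merges spot fluorescence at 667nm with spot signal to noise ratio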
[11] = system: PRMT1 (protein arginine N-methyltransferase 1); assay: PRMT1 binders on small-molecule microarrays, primary screen, biochemical, small-molecule microarray, 635 nm fluorescence (AID 1088); details: small-molecule microarray binding, higher = more signal;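 further: binding of Prmt1 protein to compounds spotted on small-molecule microarray slides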
[12] = yeast growth modulation, basal conditions, primary screen, YJM789 clinical isolate, OD600, 24 h (AID 1089);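 further: growth of clinical yeast isolate S. cerevisiae YJM 789 seeded 1000 cells per well; test concentration not given here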; details: S. cerevisiae YJM789 growth, higher = more signal, called active from +8 up or from −8 down
[13] = fission yeast growth modulation, primary screen, strain 972, OD600, 24 h, no modulator (AID 1090);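 further: basal condition with compound alone and no growth modifier present; test concentration not given here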; details: S. pombe 972 growth, higher = more signal, called active from +8 up or from −8 down
[14] = S. cerevisiae growth modulation with rapamycin, primary screen, strain BY4716, OD600, 96 h (AID 1091); details: higher = more signal, called active from +8 up or from −8 down; further: test concentration not given here
[15] = biological target: Torsin-1A-interacting protein 2 (Homo sapiens) (UniProt Q8NFQ8); assay: LULL1 binders on small-molecule microarray, primary screen, cell lysate, human LULL1 lysate, 635/667 nm fluorescence (AID 1092); details: hLULL1 lysate binding, 635 nm fluorescence, higher = more signal;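 further: probe is lysate of COS7 cells overexpressing human LULL1; score merges per-feature 667 nm fluorescence with signal-to-noise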
Torsin-1A-interacting protein 2 (Homo sapiens), sequence (Q8NFQ8 whole entry, looked up): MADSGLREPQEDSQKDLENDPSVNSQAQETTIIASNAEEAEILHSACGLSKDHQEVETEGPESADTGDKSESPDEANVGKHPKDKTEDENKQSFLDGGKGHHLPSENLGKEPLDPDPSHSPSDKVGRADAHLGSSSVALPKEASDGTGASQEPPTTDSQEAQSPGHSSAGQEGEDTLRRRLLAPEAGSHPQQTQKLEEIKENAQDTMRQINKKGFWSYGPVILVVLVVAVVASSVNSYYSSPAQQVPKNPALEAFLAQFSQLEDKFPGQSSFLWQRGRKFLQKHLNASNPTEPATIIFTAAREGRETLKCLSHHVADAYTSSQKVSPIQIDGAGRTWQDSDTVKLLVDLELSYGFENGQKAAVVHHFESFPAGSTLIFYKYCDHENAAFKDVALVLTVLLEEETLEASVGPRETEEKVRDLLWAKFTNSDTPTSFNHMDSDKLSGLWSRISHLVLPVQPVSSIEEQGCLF

[16] = E. coli growth modulation, two-sided OD650, primary screen, E. coli filamentation project, strain DRC41, 24 h (AID 1093); details: OD650, 24 h, higher = more signal, called active from +8 up or from −8 down;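 further: MC1000 strain lacking acrAB efflux and sulA so SOS filamentation is blocked; test concentration not given here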
[17] = small-molecule microarray binders of probe aLefty2, primary screen, biochemical, biotinylated probe, 635/667 nm fluorescence (AID 1094); details: higher = more signal;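 further: score merges spot fluorescence near 667 nm with spot signal-to-noise ratio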
[18] = system: Noggin (protein binding on small-molecule microarray); assay: Noggin binders on small-molecule microarray, primary screen, biochemical, 635/667 nm fluorescence (AID 1095); details: 635 nm fluorescence, higher = more signal;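 further: score merges 667 nm feature fluorescence with signal to noise over triplicate slides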
[19] = biological target: Neurogenic locus notch homolog protein 3 (Homo sapiens) (UniProt Q9UM47); assay: NOTCH3 binders on small-molecule microarray, primary screen, biochemical, 635/667 nm fluorescence (AID 1096); details: NOTCH3 binding, 635 nm fluorescence, higher = more signal
Neurogenic locus notch homolog protein 3 (Homo sapiens), sequence (Q9UM47 whole entry, looked up): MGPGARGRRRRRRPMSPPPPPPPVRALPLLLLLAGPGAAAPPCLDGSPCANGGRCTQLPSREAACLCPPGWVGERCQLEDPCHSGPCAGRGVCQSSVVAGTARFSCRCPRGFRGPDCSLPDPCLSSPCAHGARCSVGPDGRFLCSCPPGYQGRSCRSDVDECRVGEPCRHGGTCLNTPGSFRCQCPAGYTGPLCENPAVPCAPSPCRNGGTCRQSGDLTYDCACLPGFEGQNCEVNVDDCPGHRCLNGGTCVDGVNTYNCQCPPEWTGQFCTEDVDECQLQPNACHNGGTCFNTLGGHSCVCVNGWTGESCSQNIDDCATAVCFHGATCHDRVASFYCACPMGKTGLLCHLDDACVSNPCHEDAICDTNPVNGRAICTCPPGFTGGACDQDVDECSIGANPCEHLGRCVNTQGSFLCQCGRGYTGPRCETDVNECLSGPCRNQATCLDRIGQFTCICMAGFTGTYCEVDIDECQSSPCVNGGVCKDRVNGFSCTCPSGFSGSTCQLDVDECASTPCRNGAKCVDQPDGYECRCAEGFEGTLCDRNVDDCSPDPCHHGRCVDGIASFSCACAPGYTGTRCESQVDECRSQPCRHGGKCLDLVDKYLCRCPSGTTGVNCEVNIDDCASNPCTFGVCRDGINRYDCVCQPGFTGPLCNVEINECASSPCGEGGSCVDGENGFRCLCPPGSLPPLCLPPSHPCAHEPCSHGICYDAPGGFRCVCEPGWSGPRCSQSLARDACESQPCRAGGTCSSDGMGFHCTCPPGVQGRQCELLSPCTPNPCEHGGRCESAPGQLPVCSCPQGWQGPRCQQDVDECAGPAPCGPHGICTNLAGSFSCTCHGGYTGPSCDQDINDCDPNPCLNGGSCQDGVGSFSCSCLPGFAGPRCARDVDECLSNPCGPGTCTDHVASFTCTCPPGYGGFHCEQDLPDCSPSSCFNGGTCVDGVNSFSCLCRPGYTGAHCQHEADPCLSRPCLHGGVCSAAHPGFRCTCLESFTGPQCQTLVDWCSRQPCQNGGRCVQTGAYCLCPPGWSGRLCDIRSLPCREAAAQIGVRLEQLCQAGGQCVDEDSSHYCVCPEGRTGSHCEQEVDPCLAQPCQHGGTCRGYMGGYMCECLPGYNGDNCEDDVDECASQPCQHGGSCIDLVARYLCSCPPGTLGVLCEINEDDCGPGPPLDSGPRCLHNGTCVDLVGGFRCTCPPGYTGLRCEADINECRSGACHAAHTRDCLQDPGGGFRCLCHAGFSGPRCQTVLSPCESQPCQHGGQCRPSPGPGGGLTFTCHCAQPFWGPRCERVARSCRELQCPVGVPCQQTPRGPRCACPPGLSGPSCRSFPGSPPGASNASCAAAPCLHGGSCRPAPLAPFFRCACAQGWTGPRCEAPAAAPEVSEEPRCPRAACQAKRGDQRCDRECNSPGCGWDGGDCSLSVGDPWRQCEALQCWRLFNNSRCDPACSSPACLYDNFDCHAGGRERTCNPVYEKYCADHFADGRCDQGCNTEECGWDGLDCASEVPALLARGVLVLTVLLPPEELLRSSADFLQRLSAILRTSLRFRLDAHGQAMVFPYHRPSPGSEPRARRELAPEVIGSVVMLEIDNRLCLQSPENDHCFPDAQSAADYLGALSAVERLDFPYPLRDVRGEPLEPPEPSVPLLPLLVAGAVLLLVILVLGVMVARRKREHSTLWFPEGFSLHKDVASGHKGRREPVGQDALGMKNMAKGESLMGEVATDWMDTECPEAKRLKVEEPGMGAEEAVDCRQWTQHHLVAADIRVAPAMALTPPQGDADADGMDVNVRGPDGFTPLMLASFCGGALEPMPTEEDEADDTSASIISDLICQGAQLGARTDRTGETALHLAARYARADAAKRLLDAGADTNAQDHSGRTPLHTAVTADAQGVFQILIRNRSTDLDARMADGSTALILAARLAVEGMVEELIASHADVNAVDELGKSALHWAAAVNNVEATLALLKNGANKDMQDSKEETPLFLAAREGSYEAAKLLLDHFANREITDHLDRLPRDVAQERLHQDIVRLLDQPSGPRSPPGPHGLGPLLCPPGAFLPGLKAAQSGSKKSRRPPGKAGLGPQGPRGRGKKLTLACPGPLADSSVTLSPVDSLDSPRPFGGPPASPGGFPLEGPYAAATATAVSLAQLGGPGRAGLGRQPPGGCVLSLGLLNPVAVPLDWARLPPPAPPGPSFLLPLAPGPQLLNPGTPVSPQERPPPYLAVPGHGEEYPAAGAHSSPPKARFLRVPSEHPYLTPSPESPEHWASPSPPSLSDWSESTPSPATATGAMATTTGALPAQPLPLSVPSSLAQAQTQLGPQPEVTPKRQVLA

[20] = small-molecule microarray binders of probe aEGFR, primary screen, biochemical, biotinylated probe, 635/667 nm fluorescence (AID 1097); details: higher = more signal;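 further: probe is a biotinylated anti-EGFR antibody binding compounds printed on slides; score combines fluorescence near 667 nm and signal to noise of each spot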

Row | SMILES | composite z-score [1] | composite z-score [2] | composite z-score [3] | composite z-score [4] | composite z-score [5] | composite z-score [6] | composite z-score [7] | z-score [8] | composite z-score [9] | composite z-score [10] | composite z-score [11] | z-score [12] | z-score [13] | z-score [14] | composite z-score [15] | z-score [16] | composite z-score [17] | composite z-score [18] | composite z-score [19] | composite z-score [20]
1 | C=CCOC(=O)[C@H]1[C@@H]2C(=O)O[C@@H](c3ccccc3)[C@@H](c3ccccc3)N2[C@@H](c2ccc(OCCOC(=O)[C@H]3C[C@H]4C(=O)N[C@@H](Cc5ccccc5)C(=O)N4[C@H]3c3cccc(OCCO)c3)cc2)[C@]12C(=O)Nc1ccc(I)cc12 | -0.36 | 0.876 | 0.0422 | 0.66 | 0.118 | 1.35 | 1.21 | 0.633 (inactive) | 0.0086 | 0.122 | 1.54 | 0.731 (inactive) | 1 (inactive) | 4 (inactive) | 2.36 | -0.0451 (inactive) | -0.185 | 1.91 | 1.09 | -0.067
2 | COc1cc(CO)cc(I)c1O[C@H]1C=C(C(=O)NCCO)C[C@@H](N(Cc2ccc(F)cc2)C(=O)C2CCCO2)[C@@H]1O (stereo not given in full) | -0.625 | 0.114 | -0.057 | 0.122 | 0.159 | -0.0002 | 0.547 | -0.851 (inactive) | 0.0494 | 0.142 | -0.516 | -0.558 (inactive) | -0.389 (inactive) | -0.188 (inactive) | -0.492 | 3.2 (inactive) | -0.116 | 0.0313 | -0.331 | -0.158
3 | CC(C)C(CO)N1C(=O)[C@]2(C)C3C(=O)OCCC/C=C\[C@H]3OC23C=CCN(c2ccc(Cl)cc2)C(=O)[C@@H]13 (stereo not given in full) | 0.0972 | -0.481 | -0.101 | -0.17 | -0.689 | 0.344 | 1.11 | 0.0186 (inactive) | 0.0043 | -0.0994 | 0.88 | -0.579 (inactive) | -1.14 (inactive) | -0.268 (inactive) | 3.28 | -0.718 (inactive) | -0.0458 | -0.608 | 0.0253 | -0.155
4 | COc1cc(OC)c(C(O)C2C=CC3C(=O)N(c4ccccc4)C(=O)C3N2Nc2ccc(C#N)cc2)cc1Br (stereo not given) | 1.03 | -0.223 | 0.353 | 1.17 | 1.31 | 1.75 | 1.34 | -0.647 (inactive) | 1.73 | 0.219 | 0.977 | -0.459 (inactive) | 1.86 (inactive) | -0.772 (inactive) | 2.64 | -0.409 (inactive) | 0.929 | -0.109 | 1.15 | 0.621
5 | O=C1NCC(=O)N2[C@@H]1C[C@@H](C(=O)O)[C@H]2c1ccc(O)cc1 | 0.257 | 0.433 | 0.0121 | 0.593 | -0.218 | 1.81 | 1.39 | 4.94 (inactive) | 0.0816 | -0.0618 | 1.56 | 0.442 (inactive) | -0.498 (inactive) | 0.318 (inactive) | 2.6 | 0.984 (inactive) | 0.0875 | 1.44 | 1.08 | -0.326
6 | CC1CC/C=C\[C@H]2OC34C=CCN(C(C)C)C(=O)[C@H]3N(CCCCCO)C(=O)[C@@H]4C2C(=O)O1 (stereo not given in full) | 0.4 | -1.06 | -0.0996 | -0.47 | -0.704 | -0.187 | 0.0093 | 0.371 (inactive) | -0.386 | -0.191 | -0.897 | -0.104 (inactive) | -0.931 (inactive) | -0.958 (inactive) | -0.573 | 0.827 (inactive) | -0.139 | -1.43 | -0.208 | -0.281
7 | C=CC[C@]1(C(=O)N(C)C)N=C(c2ccc(OCCCO)cc2)O[C@H]1c1ccccc1N=[N+]=[N-] | 0.396 | -0.113 | 0.161 | 0.567 | 1.48 | 1.3 | 1.2 | 1.52 (inactive) | 1.87 | -0.199 | 1.48 | 0.0061 (inactive) | -0.102 (inactive) | -0.317 (inactive) | 3.2 | 0.394 (inactive) | 0.285 | 0.464 | 1.03 | 0.0651
8 | Cc1ccc(S[C@]2(C(=O)O)CC(=O)N(Cc3ccccc3Cl)[C@@H]2c2ccc(CO)cc2)cc1 | 0.96 | -0.614 | -0.113 | 0.449 | -0.72 | 0.103 | -0.408 | -0.917 (inactive) | -0.172 | -0.0994 | -0.164 | -0.0285 (inactive) | -1.31 (inactive) | 0.644 (inactive) | 2.95 | -0.0647 (inactive) | 0.0069 | -1.46 | -0.944 | -0.119
9 | COC(=O)[C@@]1(Cc2ccccc2)[C@H]2c3cc(C(=O)N4CCCC4)n(C[C@H](O)CO)c3C[C@H]2CN1C(=O)c1ccccc1 | 0.52 | -0.0861 | -0.16 | 0.0518 | 1.58 | 1.99 | 1.3 | 0.593 (inactive) | 0.348 | 0.0053 | -0.956 | 0.43 (inactive) | 1.74 (inactive) | -0.167 (inactive) | 3.45 | -0.436 (inactive) | 0.127 | 0.334 | 0.873 | 0.08

Source: PubChem BioAssay
